Results: PubChem BioAssay AID540256 (National Center for Advancing Translational Sciences (NCATS), 2011)
Out of some 300,000 compounds screened, about 3,700 (1.2%) were called active. About 20% were inconclusive and are not listed. For the sample, actives were picked, then their nearest neighbours and some compounds at random. Values without a mark were called inactive. Calls follow the shape of the full dose curve; tested in HEK293 cells.

Assay: qHTS for Inhibitors of binding or entry into cells for Lassa Virus; also: nearly all actives have a fitted effect of over 50% in size
Conditions: Lassa virus pseudotype entry inhibition, cell reporter; series mostly up to 37.9 µM; activity change, negative = inhibition: at the top concentration
% is scaled to controls: 0 for no effect and ±100 for the full control effect; potency is read from the fitted curve at half-maximal effect.

Structure (SMILES)	activity change, negative = inhibition	Potency
O=C(CCl)Nc1cccc(CP(=O)(c2ccccc2)c2ccccc2)c1	–	7.94 µM (active)
Cc1ccc(S(=O)(=O)N/N=C(\c2ccccc2)C2CC2)cc1	16.6% [at 46.1 µM]	–
CSc1ncc(C(=O)Nc2ccc(C)cc2C)c(C)n1	4.12% [at 46.1 µM]	–
CN1C(c2ccc(F)cc2)=CS/C1=C(/C#N)c1nnc2n1-c1ccccc1SC2	-0.937% [at 46.1 µM]	–
Cc1cc(C)cc(NC(=O)NC2CCCCCCC2)c1	-5.73% [at 46.1 µM]	–
Cc1ccc(N(CC(=O)NC2CCCCC2)C(=O)CCCC(=O)Nc2ccccn2)c(C)c1	1.25%	–
COc1ccc(CCNCc2c(-c3ccccc3)n(C)c3ccccc23)cc1	–	8.91 µM (active)
CCc1nn(CCCC(=O)Nc2ccc(C)c(C)c2)c(=O)c2cc3occc3n12	-0.66% [at 46.1 µM]	–
Cc1ccc(CSCC(=O)N(C)CC(=O)Nc2cccc(F)c2)cc1	9.25%	–
Cc1cc(=O)[nH]c(SCc2ccc(Cl)cc2)n1	-0.267%	–
O=C(/C(=C/c1cccc(Cl)c1)c1nc2ccccc2[nH]1)c1ccccc1	–	10 µM (active)
CCOC(=O)Nc1ccc(NC(=O)OCC)cc1	-15.4%	–
CCN1CCC(N(Cc2ccc(F)cc2)C(=O)Nc2cc(C)ccc2C)CC1	-4.1% [at 46.1 µM]	–
Cc1ccc(Br)c(NS(=O)(=O)c2cccc(C(=O)N3CCNC(=O)C3)c2)c1	-10.2%	–
NC(=O)C1(Nc2ccccc2Cl)CCCC1	-22.7%	–
CCS(=O)(=O)Nc1ccc(C2=NN(C(C)=O)C(c3cccs3)C2)cc1 (configuration not stated)	-18.5%	–
O=C(CN1CCN(c2ccc(O)cc2)CC1)NC1CCCc2ccccc21 (configuration not stated)	-29.6%	–
O=C1CCN(C(=S)NCCc2ccccc2)CC1	4.58%	–
COC(=O)C(C)Sc1nc2c(c(=O)n(C)c(=O)n2C)n1Cc1cccc(C)c1 (configuration not stated)	5.84%	–
COc1ccccc1C(=O)NC(CCSC)C(=O)N1CCN(C/C=C/c2ccccc2)CC1 (configuration not stated)	-28.6%	–
COc1cccc(-c2nc(S(=O)(=O)c3ccc(C)cc3)c(NCc3ccccc3)o2)c1	–	10 µM (active)
COc1cccc(C(=O)Nc2ccc(NC(=O)c3ccco3)cn2)c1	1.21%	–
CCN(CC)S(=O)(=O)c1ccc2[nH]cc(C(=O)NCCc3ccccc3)c(=O)c2c1	–	0.224 µM (active)

Structure (SMILES)	activity change, negative = inhibition	Potency
CCOC(=O)c1ccc(NC(=O)C2CCN(S(=O)(=O)c3ccc4c(c3)CCCC(=O)N4)CC2)cc1	-0.487% [at 46.1 µM]	–
CCN(CC)S(=O)(=O)c1ccc(N2CCOCC2)c(NC(=O)C2CSC3(C)CCC(=O)N23)c1 (configuration not stated)	3.13%	–
COc1ccc(Nc2nc(-c3ccccc3)cs2)cc1	–	20.6 µM (active)
CCCn1c(C)cc(-c2csc(NC(=O)CCc3nc4ccccc4c(=O)[nH]3)n2)c1C	13.6%	–
CS(=O)(=O)c1ccc2nc(NC(=O)c3ccc(N4CCCC4=O)cc3)sc2c1	14%	–
O=C1c2ccccc2C(=O)C1c1ccccc1F	18%	–
O=C(Nc1nncs1)c1ccccc1NS(=O)(=O)c1cccs1	7.55%	–
N#Cc1ccccc1S(=O)(=O)N1CCN(C(=O)c2cc(-c3ccccc3)nn2-c2ccccc2)CC1	-31.9%	–
COc1ccc(CC(=O)NC(C)c2ccc(Cl)c(Cl)c2)cc1S(=O)(=O)N1CCOCC1 (configuration not stated)	-29.7%	–
O=C(NCCc1ccccc1)c1c[nH]c2ccc(F)cc2c1=O	2.46% [at 46.1 µM]	–
CCOc1ccc2[nH]c(=O)c(CN(CCCO)S(=O)(=O)c3ccc(F)cc3)cc2c1	-23%	–
COc1cccc(-c2n[nH]c3c2C(c2cccc(O)c2)N(C)C3=O)c1 (configuration not stated)	-0.126% [at 46.1 µM]	–
COc1ccc(C(CCN(Cc2ccc(OC)c(OC)c2)C(=O)CCl)c2ccccc2)cc1 (configuration not stated)	–	10 µM (active)
Nc1ncc(-c2cc3ccccc3oc2=O)s1	-24.4%	–
CCCCn1c(N)c(N(CCOC)C(=O)c2cccc(OCc3ccccc3)c2)c(=O)[nH]c1=O	1.78%	–
Cc1cccc(C(=O)NNC(=O)CSc2nnc(C(C)C)n2C)c1	8.98%	–
Cc1cc(NC(=O)CCC(=O)N(CC(=O)NCC2CCCO2)c2ccccc2)no1 (configuration not stated)	14%	–
Cc1ccc(NC(=S)N(CCN(C)C)Cc2cccs2)cc1C	–	6.31 µM (active)
O=C(c1ccco1)n1nc(-c2ccc(Cl)cc2)nc1NCc1ccccc1	16.4% [at 46.1 µM]	–
O=C(Nc1cc(S(=O)(=O)N2CCCCC2)ccc1Cl)C1COc2ccccc2O1 (configuration not stated)	-24.8%	–
COC(=O)c1ccc(C(=O)OC)c(NC(=S)N2CCN(c3ccc(F)cc3)CC2)c1	0.467%	–
CC(C)(C)c1nnc2sc(SCC(O)=C(C#N)c3nc4ccccc4[nH]3)nn2c1=O	11.1% [at 46.1 µM]	–
Cc1ccccc1-n1c(SCC(=O)NCc2cccs2)nnc1-c1ccncc1	13.7%	–

Structure (SMILES)	activity change, negative = inhibition	Potency
O=C(Nc1ccccc1F)c1cc(S(=O)(=O)N2CCCCC2)cs1	–	20.6 µM (active)
COc1cccc(Nc2ncccc2C(=O)O)c1	12.8%	–
COc1cccc(-c2nnc(NC(=O)c3ccc(S(=O)(=O)N(CC(C)C)CC(C)C)cc3)o2)c1	–	7.08 µM (active)
CCOC(=O)N1CCN(C(=O)C2CCCN(c3ncnc4c3sc3cccc(F)c34)C2)CC1 (configuration not stated)	17.2% [at 46.1 µM]	–
Cc1cc(C)c(C)c(S(=O)(=O)Nc2cccnc2)c1C	-11.1%	–
CC(C)CC1(C)NC(=O)N(CC(=O)Nc2ccc3c(c2)OCCO3)C1=O (configuration not stated)	-6.74%	–
Cc1ccc(S(=O)(=O)Nc2ccc(F)c(S(=O)(=O)N3CCOCC3)c2)cc1	6.43%	–
COc1ccc(NC(=O)/C(C#N)=C\c2cc(OC)c(OCc3ccc(C(=O)O)cc3)cc2Br)cc1	12.9%	–
CN(C)S(=O)(=O)c1cccc(NC(=S)N/N=C/C(=O)c2ccccc2)c1	1.43%	–
O=C(NC(=O)c1ccccc1)NC(=O)c1ccccc1	3.38%	–
CC(=O)NC1(c2ccc(F)cc2)CCN(C(=O)c2c(F)cccc2F)CC1	-8.6%	–
Cc1cccc(NC(=S)NCc2ccc3[nH]c4c(c3c2)CCCC4)c1	–	20.6 µM (active)
O=C(c1ccccc1Oc1ccccc1)N1CCN(c2ccc(F)cc2)CC1	-16.9%	–
COc1ccc(C(=O)Nc2ccccc2C(=O)N/N=C/c2ccccc2OC)cc1	5.36%	–
COc1ccc(C)cc1Nc1nc(C)nc2c1oc1ccccc12	-17.2%	–
CCOc1ccccc1-c1nc(CN2CCC(C(=O)N3CCOCC3)CC2)c(C)o1	1.92%	–
S=C(NN=C1CCN(Cc2ccccc2)CC1)NC1CCCCC1	-5.93%	–
CCCCCCn1c(CN2CCCCC2)nc2c1c(=O)n(C)c(=O)n2C	-21.6%	–
O=C(Nc1cccc(F)c1)NC1CCCCCCC1	–	12.6 µM (active)
Brc1ccc(-c2csc(N/N=C/c3ccc4c(c3)OCO4)n2)cc1	7.35%	–
Cc1ccc(NC(=O)N2CCC(c3nc4c(nnn4Cc4c(F)cccc4Cl)c(=O)[nH]3)CC2)cc1	-7.82%	–
